# The campaign covered roughly 5,500 compounds. About 2,000 (36%) were called active. About 18% were inconclusive and are not listed. The list shows a part of the results. Values without a mark were called inactive. Rule as the data show it: active = normalized growth mostly below about 0.91 (no sharp cut-off); inconclusive = no clear call, values can overlap the other calls; inactive = mostly above about 0.92.
# Experiment: chemical genetic growth profiling, strain panel (AID 1159580);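 also: tested at 20 µM; growth read once vehicle control cultures reached saturation at 30 °C; 1 = growth at the plate median or of vehicle wells; lower values mean less growth of the strain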
# Settings: growth OD
# [1] = S. cerevisiae deletion strains, locus YDL101C, strain DUN1, hits give low values
# [2] = S. cerevisiae deletion strains, locus YHR030C, strain SLT2, hits give low values
smiles,measurement,setting,value
C/C(=N/Nc1ccccc1)c1cc(Cl)cc(Cl)c1O,normalized growth,"S. cerevisiae deletion strains, locus YAR019C, strain CDC15, hits give low values",0.964
same,normalized growth,"S. cerevisiae deletion strains, locus YBL105C, strain PKC1, hits give low values",0.977
same,normalized growth,"S. cerevisiae deletion strains, locus YBR135W, strain CKS1, hits give low values",0.954
same,normalized growth,"S. cerevisiae deletion strains, locus YBR136W, strain MEC1, hits give low values",0.954
same,normalized growth,"S. cerevisiae deletion strains, locus YBR160W, strain CDC28, hits give low values",0.958
same,normalized growth,"S. cerevisiae deletion strains, locus YDL017W, strain CDC7, hits give low values",0.964
same,normalized growth,"S. cerevisiae deletion strains, locus YDL028C, strain MPS1, hits give low values",0.967
same,normalized growth,[1],0.969
same,normalized growth,"S. cerevisiae deletion strains, locus YDL108W, strain KIN28, hits give low values",0.954
same,normalized growth,"S. cerevisiae deletion strains, locus YDL132W, strain cdc53, hits give low values",0.956
same,normalized growth,"S. cerevisiae deletion strains, locus YDL214C, strain PRR2, hits give low values",0.785
same,normalized growth,"S. cerevisiae deletion strains, locus YDR052C, strain DBF4, hits give low values",0.968
same,normalized growth,"S. cerevisiae deletion strains, locus YDR054C, strain cdc34, hits give low values",0.966
same,normalized growth,"S. cerevisiae deletion strains, locus YDR226W, strain ADK1, hits give low values",0.954
same,normalized growth,"S. cerevisiae deletion strains, locus YDR477W, strain SNF1, hits give low values",0.734
same,normalized growth,"S. cerevisiae deletion strains, locus YER123W, strain YCK3, hits give low values",0.734
same,normalized growth,"S. cerevisiae deletion strains, locus YER133W, strain GLC7, hits give low values",0.825
same,normalized growth,"S. cerevisiae deletion strains, locus YFL009W, strain cdc4, hits give low values",0.964
same,normalized growth,"S. cerevisiae deletion strains, locus YFL029C, strain CAK1, hits give low values",0.955
same,normalized growth,"S. cerevisiae deletion strains, locus YFR003C, strain YPI1, hits give low values",0.962
same,normalized growth,"S. cerevisiae deletion strains, locus YFR019W, strain FAB1, hits give low values",0.834
same,normalized growth,"S. cerevisiae deletion strains, locus YFR028C, strain CDC14, hits give low values",0.93
same,normalized growth,"S. cerevisiae deletion strains, locus YGR040W, strain KSS1, hits give low values",0.746
same,normalized growth,"S. cerevisiae deletion strains, locus YGR052W, strain FMP48, hits give low values",0.804
same,normalized growth,"S. cerevisiae deletion strains, locus YGR092W, strain DBF2, hits give low values",0.658
same,normalized growth,[2],0.308 (active)
same,normalized growth,"S. cerevisiae deletion strains, locus YHR079C, strain IRE1, hits give low values",0.748
same,normalized growth,"S. cerevisiae deletion strains, locus YHR082C, strain KSP1, hits give low values",0.731
same,normalized growth,"S. cerevisiae deletion strains, locus YHR205W, strain SCH9, hits give low values",0.694
same,normalized growth,"S. cerevisiae deletion strains, locus YIL147C, strain SLN1, hits give low values",0.968
same,normalized growth,"S. cerevisiae deletion strains, locus YJL095W, strain BCK1, hits give low values",0.815
same,normalized growth,"S. cerevisiae deletion strains, locus YJL128C, strain PBS2, hits give low values",0.884
same,normalized growth,"S. cerevisiae deletion strains, locus YJL157C, strain FAR1, hits give low values",0.79
same,normalized growth,"S. cerevisiae deletion strains, locus YJR016C, strain ILV3, hits give low values",0.954
same,normalized growth,"S. cerevisiae deletion strains, locus YJR066W, strain TOR1 (second series), hits give low values",0.829
same,normalized growth,"S. cerevisiae deletion strains, locus YJR066W, strain TOR1, hits give low values",0.66
same,normalized growth,"S. cerevisiae deletion strains, locus YKL048C, strain ELM1, hits give low values",0.87
same,normalized growth,"S. cerevisiae deletion strains, locus YKL067W, strain YNK1, hits give low values",0.851
same,normalized growth,"S. cerevisiae deletion strains, locus YKL101W, strain HSL1, hits give low values",0.798
same,normalized growth,"S. cerevisiae deletion strains, locus YKL193C, strain SDS22, hits give low values",0.948
same,normalized growth,"S. cerevisiae deletion strains, locus YKL203C, strain TOR2, hits give low values",0.745
same,normalized growth,"S. cerevisiae deletion strains, locus YLR113W, strain HOG1, hits give low values",0.792 (active)
same,normalized growth,"S. cerevisiae deletion strains, locus YLR133W, strain CKI1, hits give low values",0.731 (active)
same,normalized growth,"S. cerevisiae deletion strains, locus YLR403W, strain SFP1, hits give low values",0.681
same,normalized growth,"S. cerevisiae deletion strains, locus YML070W, strain DAK1, hits give low values",0.81
same,normalized growth,"S. cerevisiae deletion strains, locus YMR001C, strain CDC5, hits give low values",0.954
same,normalized growth,"S. cerevisiae deletion strains, locus YMR205C, strain PFK2 (second series), hits give low values",0.862
same,normalized growth,"S. cerevisiae deletion strains, locus YMR277W, strain FCP1, hits give low values",0.95
same,normalized growth,"S. cerevisiae deletion strains, locus YNL006W, strain LST8, hits give low values",0.966
same,normalized growth,"S. cerevisiae deletion strains, locus YNL020C, strain ARK1, hits give low values",0.647 (active)
same,normalized growth,"S. cerevisiae deletion strains, locus YNL161W, strain CBK1, hits give low values",0.964
same,normalized growth,"S. cerevisiae deletion strains, locus YNL183C, strain NPR1, hits give low values",0.872
same,normalized growth,"S. cerevisiae deletion strains, locus YNL207W, strain RIO2, hits give low values",0.958
same,normalized growth,"S. cerevisiae deletion strains, locus YNL222W, strain SSU72, hits give low values",0.961
same,normalized growth,"S. cerevisiae deletion strains, locus YNL307C, strain MCK1 (second series), hits give low values",0.632 (active)
same,normalized growth,"S. cerevisiae deletion strains, locus YOL078W, strain AVO1, hits give low values",0.961
same,normalized growth,"S. cerevisiae deletion strains, locus YOL136C, strain PFK27, hits give low values",0.764
same,normalized growth,"S. cerevisiae deletion strains, locus YOR061W, strain CKA2, hits give low values",0.784
same,normalized growth,"S. cerevisiae deletion strains, locus YOR119C, strain RIO1, hits give low values",0.732
same,normalized growth,"S. cerevisiae deletion strains, locus YOR231W, strain MKK1, hits give low values",0.855
same,normalized growth,"S. cerevisiae deletion strains, locus YOR329C, strain SCD5, hits give low values",0.974
same,normalized growth,"S. cerevisiae deletion strains, locus YPL031C, strain PHO85, hits give low values",0.742
same,normalized growth,"S. cerevisiae deletion strains, locus YPL153C, strain RAD53, hits give low values",0.78
same,normalized growth,"S. cerevisiae deletion strains, locus YPL204W, strain HRR25, hits give low values",0.737
same,normalized growth,"S. cerevisiae deletion strains, locus YPL209C, strain IPL1, hits give low values",0.965
same,normalized growth,"S. cerevisiae deletion strains, locus YPL256C, strain CLN2, hits give low values",0.774 (active)
same,normalized growth,"S. cerevisiae deletion strains, locus YPR025C, strain CCL1, hits give low values",0.963
same,normalized growth,"S. cerevisiae deletion strains, locus YPR106W, strain ISR1, hits give low values",0.942
same,normalized growth,"S. cerevisiae deletion strains, locus YPR111W, strain DBF20, hits give low values",0.938
same,normalized growth,"S. cerevisiae deletion strains, strain NNK1, hits give low values",0.951
same,normalized growth,"S. cerevisiae deletion strains, strain TSCII, hits give low values",0.967
C/C(=N/Nc1c(Cl)cc(Cl)cc1Cl)c1cc(F)ccc1OC(=O)c1ccccc1F,normalized growth,"S. cerevisiae deletion strains, locus YAL013W, strain DEP1, hits give low values",0.99
same,normalized growth,"S. cerevisiae deletion strains, locus YBR229C, strain ROT2, hits give low values",0.978
same,normalized growth,[1],0.969
same,normalized growth,"S. cerevisiae deletion strains, locus YDL134C, strain PPH21, hits give low values",1.03
same,normalized growth,"S. cerevisiae deletion strains, locus YDR150W, strain NUM1, hits give low values",0.991
same,normalized growth,"S. cerevisiae deletion strains, locus YEL061C, strain CIN8, hits give low values",1.04
same,normalized growth,"S. cerevisiae deletion strains, locus YGR078C, strain PAC10, hits give low values",0.983
same,normalized growth,[2],1.04
same,normalized growth,"S. cerevisiae deletion strains, locus YHR087W, strain rtc3, hits give low values",0.978
same,normalized growth,"S. cerevisiae deletion strains, locus YJR043C, strain POL32, hits give low values",0.968
same,normalized growth,"S. cerevisiae deletion strains, locus YJR075W, strain HOC1, hits give low values",0.984
same,normalized growth,"S. cerevisiae deletion strains, locus YKL190W, strain CNB1, hits give low values",1.03
same,normalized growth,"S. cerevisiae deletion strains, locus YLR039C, strain RIC1, hits give low values",1.02
same,normalized growth,"S. cerevisiae deletion strains, locus YLR058C, strain SHM2 (second series), hits give low values",1.01
same,normalized growth,"S. cerevisiae deletion strains, locus YLR085C, strain ARP6, hits give low values",1.11
same,normalized growth,"S. cerevisiae deletion strains, locus YLR262C, strain YPT6, hits give low values",0.957
same,normalized growth,"S. cerevisiae deletion strains, locus YML094W, strain GIM5, hits give low values",1.01
same,normalized growth,"S. cerevisiae deletion strains, locus YMR219W, strain ESC1, hits give low values",0.966
same,normalized growth,"S. cerevisiae deletion strains, locus YMR263W, strain SAP30, hits give low values",0.996
same,normalized growth,"S. cerevisiae deletion strains, locus YNL128W, strain TEP1, hits give low values",1.03
same,normalized growth,"S. cerevisiae deletion strains, locus YNL153C, strain GIM3, hits give low values",0.953
same,normalized growth,"S. cerevisiae deletion strains, locus YNL298W, strain CLA4 (second series), hits give low values",1.07
same,normalized growth,"S. cerevisiae deletion strains, locus YNL322C, strain KRE1, hits give low values",1.01
same,normalized growth,"S. cerevisiae deletion strains, locus YNR030W, strain Alg12, hits give low values",1.03
same,normalized growth,"S. cerevisiae deletion strains, locus YOL006C, strain TOP1, hits give low values",1.06
same,normalized growth,"S. cerevisiae deletion strains, locus YPL055C, strain LGE1, hits give low values",0.981
same,normalized growth,"S. cerevisiae deletion strains, locus YPL241C, strain CIN2, hits give low values",0.972
same,normalized growth,"S. cerevisiae deletion strains, locus YPR135W, strain CTF4, hits give low values",0.962
same,normalized growth,"S. cerevisiae strains, strain wild type, hits give low values",1.03

# Reference: PubChem BioAssay AID1159580 (chemical genetic matrix, 2015)
